Data published in PubChem BioAssay (NCI).
The panel holds about 83,000 compounds, 20% with a hit somewhere; the sample as a whole holds those more often.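 Activity criterion: percent growth below 10, measured after cells in 96-well plates were exposed to a single compound concentration for 48 hours.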 Unmarked numbers belong to inactive results. Calls of active or inactive are those of the source.

Columns and labels:
Assay in all cases: NCI-60 one-dose screen, 48 h (100 = growth as untreated, 0 = no growth, -100 = all killed)
Settings in all cases: 10 µM unless noted
T-47D breast = test system: T-47D breast
BT-549 breast = test system: BT-549 breast
MDA-MB-435 melanoma = test system: MDA-MB-435 melanoma
SW-620 colon = test system: SW-620 colon
MCF7 breast = test system: MCF7 breast
HCT-116 colon = test system: HCT-116 colon
HCC-2998 colon = test system: HCC-2998 colon
KM12 colon = test system: KM12 colon

Compound	growth (T-47D breast)	growth (BT-549 breast)	growth (MDA-MB-435 melanoma)	growth (SW-620 colon)	growth (MCF7 breast)	growth (HCT-116 colon)	growth (HCC-2998 colon)	growth (KM12 colon)
Cc1cccc(NC(=O)CSc2nc3ccccc3[nH]2)c1	88.9%	104%	103%	101%	92%	107%	102%	100%
O=C1CC(N2C(=O)/C(=C/C(Cl)=C\c3ccc([N+](=O)[O-])cc3)SC2=S)C(=O)N1c1ccc(O)cc1 (centres undefined)	17.2%	-17.3% (active)	-12% (active)	0.226% (active)	-11.6% (active)	-31.2% (active)	-81.6% (active)	-72.4% (active)
CN(C)CC1C(=O)O[C@H]2[C@H]1CC/C(COC(=O)c1cc3ccccc3[nH]1)=C\CC[C@@]1(C)O[C@@H]21 (some centres undefined)	-76.6% (active)	-52% (active)	-38.2% (active)	-19.3% (active)	-41.8% (active)	-83.3% (active)	-82% (active)	6.93% (active)
CC/C=C\C[C@H](O)C/C=C1/C(=O)C=C[C@@H]1C/C=C\CCCC(=O)OC	-0.483% (active)	-20.6% (active)	4.45% (active)	-44.4% (active)	4.43% (active)	-56.5% (active)	-78.4% (active)	-54.3% (active)
Cc1ccc2c(c1)Sc1c(ccc3ccccc13)N2	47.2%	81.2%	81.6%	73.7%	56.5%	29.1%	67.6%	55.1%
C[C@H]1[C@H]2[C@H]3CC[C@@H]4[C@@]5(C)C/C(=C/c6ccco6)C(=O)C(C)(C)[C@@H]5CC[C@@]4(C)[C@]3(C)CC[C@]23CO[C@]1(C)[C@@H](C(=O)/C=C\c1ccco1)C3	80.3%	111%	43.4%	99.3%	88.8%	101%	108%	99.8%
COc1cc2nc(Cl)nc(Nc3ccc(S(=O)(=O)Nc4nccs4)cc3)c2cc1OC	94.3%	95.1%	106%	105%	103%	95%	72.9%	112%
Cc1ccc(/C=C2\C(=O)N(C)c3ccc(S(=O)(=O)Nc4ccc(C(C)(C)C)cc4)cc32)s1	55%	87.4%	69.1%	50.4%	54.6%	37.2%	85%	59.9%
Cc1ccc(-c2c(-c3ccccc3)c(=O)oc3ccc(C)cc23)cc1	84.3%	108%	103%	99.5%	116%	72.8%	90.5%	92%
CC(CN1CCCCC1)C(=O)c1ccccc1 (centres undefined)	99.2%	116%	104%	104%	91%	112%	119%	105%
COc1cccc(/C=C/C(=O)c2c(C)nc3ccccc3c2/C=C/c2ccc(C)cc2)c1OC	29.1%	69.1%	55.5%	31%	13.8%	8.38% (active)	36.4%	65.6%
O=[N+]([O-])c1ccc(C2CC(c3ccccc3)=Nc3ccccc3S2)cc1 (centres undefined)	70.9%	95%	103%	79.4%	32.6%	36.2%	103%	73.6%
COc1cccc(-c2nn(-c3ccccc3)cc2-c2ccnc(NCCCNC(=O)Nc3ccc(Cl)c(Cl)c3)c2)c1	-15% (active)	7.49% (active)	-36.3% (active)	12%	5.21% (active)	2.97% (active)	-61.8% (active)	-13.4% (active)
C=CCOC1=CC(=O)c2ccccc2C1=O	54.2%	95.4%	-67.5% (active)	33.2%	-2.95% (active)	8.07% (active)	98%	87.8%
Cc1c2c(c(C)c3c1oc1cc(O)ccc13)C(=O)N(CCN1CCCCC1)C2=O	91.1%	97.7%	93.3%	67.8%	90.3%	67.4%	93.6%	83.9%
CCCCNC(=O)Oc1ccc2c(=O)c3sc4c(=O)c5ccccc5c(=O)c4c3c(=O)c2c1	-38.5% (active)	-90.2% (active)	-88.9% (active)	-75.6% (active)	-59.2% (active)	-15.6% (active)	-87.1% (active)	-29.9% (active)
CC1OC(O[C@H]2/C=C/C=C/C=C/C=C/C=C/C=C/C=C/[C@H](C)[C@@H](O)[C@@H](C)[C@H](C)OC(=O)CC(O)CC(O)CCC(O)C(O)CC(O)C[C@]3(O)C[C@H](O)C(C(=O)O)C(C2)O3)C(O)[C@H](N)C1O (some centres undefined)	54.3%	36.6%	-69.5% (active)	-24.9% (active)	28.8%	-38.1% (active)	53.5%	41.6%
CC(C)(C)c1ccc(/C=C/C(=O)Nc2ccc(O)cc2)cc1	64.4%	66.6%	50.9%	71%	60.9%	68.1%	97%	36.5%
Cc1ccc(-c2cc(-c3cccnc3)[nH]c(=O)c2C#N)cc1	95.6%	111%	103%	102%	94.7%	115%	102%	101%
Cc1cc(C)c2c(-c3nnc(N)s3)cc(=O)oc2c1	99.6%	98.8%	94.3%	98.2%	92.2%	102%	108%	98.8%
Cc1ccc2nc(NC(=O)CSc3nc(-c4ccccc4)c(C#N)c(=O)n3Cc3ccccc3)sc2c1	-80.8% (active)	89.3%	45.7%	87.4%	86.2%	95.9%	118%	90.6%
Cc1ccc(Nc2nc(N)nc(CSCC(=O)NN)n2)cc1	102%	93.6%	94.3%	98.9%	94.3%	103%	109%	98.1%
COc1cc(-c2n/c(=C\c3c(O)[nH]c4ccc(Cl)cc34)cc3c2=Nc2ccccc2-3)cc(OC)c1OC	32.7%	101%	16.6%	-29.5% (active)	0.83% (active)	-73.5% (active)	44.6%	2.53% (active)
Cc1c(C)c2c(c(C)c1OCC(=O)O)CC[C@@](C)(CCC[C@@H](C)CCC[C@@H](C)CCCC(C)C)O2	23.6% [50 µM]	-4.37% [50 µM] (active)	15% [50 µM]	-41.8% [50 µM] (active)	15.6% [50 µM]	-66.1% [50 µM] (active)	-3.58% [50 µM] (active)	-73.8% [50 µM] (active)
O=C(Nc1ccc(Nc2ccncc2)cc1)c1ccc(C(=O)Nc2ccc(Nc3ccncc3)cc2)cc1	33.8%	123%	48.8%	42.2%	26.8%	32.7%	87%	47.4%
C[n+]1cccc(CC(=O)NO)c1	79%	103%	107%	105%	96.4%	104%	110%	107%
N#Cc1c(N)nc(NCCO)nc1-c1ccc(F)cc1	79.7%	98.6%	104%	99.8%	97.3%	93.7%	105%	103%
CC(=O)OC[C@H]1OC(Sc2sc(C(=O)c3ccc(Br)cc3)c(N)c2-c2nc3ccccc3s2)[C@H](OC(C)=O)[C@@H](OC(C)=O)[C@@H]1OC(C)=O (some centres undefined)	73.7%	80.7%	80.7%	54%	62.7%	18.7%	75.9%	78.3%
